About 50,000 (12%) of roughly 420,000 compounds were called active. Where a call stands in place of a potency, no number is given. About 26% were inconclusive and are not listed. The sample holds actives, similar compounds and a random draw of the others, so the mix is not that of the screen. The call rests on the fitted dose curve; in most records, active means well fitted inhibition curve with a large enough effect; inconclusive means small, poorly fitted or top-dose-only effect; inactive means flat fitted curve, though single readings scatter.
Test: qHTS for Inhibitors of human tyrosyl-DNA phosphodiesterase 1 (TDP1): qHTS in cells in presence of CPT; further: nearly all actives have a fitted effect of over 55% in size
Settings: chicken DT40 Tdp1-/-;hTDP1 cells + 20 nM CPT, ATP luminescence, 48 h; series mostly up to 46.2 µM
Summary of the method: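 Chicken DT40 Tdp1-/- cells complemented with human TDP1, 400 cells/well, exposed to compounds plus 20 nM camptothecin for at least 48 h at 37 C; viability read as ATP content by CellTiter-Glo luminescence.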
Potency means the concentration at half of the fitted maximal effect.

Q: Which Potency does the source give for Nc1nc2cc(Cl)ccc2n1N here?
A: inactive

Q: For CC(C)(C)c1ccc(C(CC(=O)O)NS(=O)(=O)Cc2ccccc2)cc1 (centres undefined), which Potency is on record?
A: inactive

Q: With CCCS(=O)(=O)N1CCN=C1SCc1cccc(F)c1 as the compound, how does the Potency read?
A: inactive

Q: For COCCn1cnc2c1c(=O)n(CC(=O)NN)c(=O)n2Cc1ccccc1, which Potency is on record?
A: inactive

Q: With O=C(Nc1cc(-c2nc3ncccc3o2)ccc1Cl)c1ccco1 as the compound, how does the Potency read?
A: inactive

Q: Which Potency does the source give for O=C(O)C1=CCCN(CCON=C(c2ccccc2)c2ccccc2)C1 here?
A: inactive

Q: For CCCOC(=O)Cc1c(O)c2ccccc2[nH]c1=O, which Potency is on record?
A: inactive

Q: For CCN1CCN(C(C(=O)NC2CCCC2)c2cc3c(cc2[N+](=O)[O-])OCO3)CC1 (centres undefined), which Potency is on record?
A: inactive

Q: Which Potency does the source give for O=C(CNC(=O)c1ccccc1)Oc1ccc([N+](=O)[O-])cc1 here?
A: inactive

Q: With COc1ccc(N2C(=O)NC(NS(=O)(=O)c3ccc(Cl)cc3)(C(F)(F)F)C2=O)cc1 (centres undefined) as the compound, how does the Potency read?
A: inactive

Q: Which Potency does the source give for Cc1c(Br)ccc(NC(=O)COc2ccccc2C(N)=O)c1C here?
A: inactive

Q: With Cc1cccc(C)c1NC1=NC(=S)N(c2ccc(N(C)C)cc2)C1(C)C as the compound, how does the Potency read?
A: inactive

Q: Which Potency does the source give for O=C(CN1C(=O)/C(=C\c2ccc(C(F)(F)F)cc2)Sc2ccccc21)NCc1ccco1 here?
A: 18.4 µM (active)

Q: Which Potency does the source give for O=C1CN(C(=O)Nc2ccccc2C(F)(F)F)C(c2ccccc2)c2c(sc3c2CCCC3)N1 (centres undefined) here?
A: 20.6 µM (active)

Q: Which Potency does the source give for COc1cc2ccc(C(C)=O)c(O)c2cc1OC here?
A: inactive

Q: Which Potency does the source give for Cc1ccc(CNCc2ccc3c(c2)OCO3)c(C)c1 here?
A: inactive

Q: With CN(C)C(=S)N=c1ssc(=S)n1Cc1ccco1 as the compound, how does the Potency read?
A: 1.64 µM (active)

Q: With CN(C)/C=C(\C#N)C(=O)c1cccnc1Oc1ccc(F)cc1F as the compound, how does the Potency read?
A: inactive

Q: Which Potency does the source give for c1ccc2c(c1)CCc1snnc1-2 here?
A: inactive

Q: Which Potency does the source give for COC(=O)c1cc(C(=O)CSc2nc(C)cc(C)n2)ccc1O here?
A: inactive

Q: For COc1ccc(N2CCN(C(=O)c3cccs3)CC2)cc1, which Potency is on record?
A: inactive

Q: Which Potency does the source give for CCOC(=O)[C@]12CCC=C1N(CCC1=CCCCC1)C(=O)[C@H](CC(=O)NCc1ccc(C)o1)C2 here?
A: 16.4 µM (active)

Q: Which Potency does the source give for COc1ccccc1OCCCC(=O)Nc1ccc2c(c1)OCCO2 here?
A: inactive

Q: Which Potency does the source give for CCCCc1nc(NCc2ccccc2)c(C#N)c2c1CCCC2 here?
A: inactive

Q: For CC(=O)NC(=S)Nc1ccc(NC(=O)c2cccnc2)cc1, which Potency is on record?
A: inactive

Q: For Cc1cc(C)cc(C(=O)N2CCN=C2SCc2ccc([N+](=O)[O-])cc2)c1, which Potency is on record?
A: inactive

Q: With O=C1/C(=C\c2cccnc2)CN(Cc2ccccc2)C/C1=C\c1cccnc1 as the compound, how does the Potency read?
A: 5.17 µM (active)

Q: Which Potency does the source give for Cc1ccc(C(=O)Nc2nc3ccc(Cl)cc3s2)o1 here?
A: inactive

Q: Which Potency does the source give for CCOc1cccc(-c2nnc(SCC(=O)NC3CC3)n2C)c1 here?
A: inactive

— PubChem BioAssay AID686979 (National Center for Advancing Translational Sciences (NCATS), 2013)
